A number with no mark means an inactive call. Records with an inconclusive call do not appear. A call without a number means that no potency is given here. Calls of active or inactive are those of the source. Calls come from the whole dose curve.
Columns and labels:
[1] = biological target: Acetylcholinesterase (Homo sapiens) (UniProt P22303); test: Acetylcholinesterase (AChE) small molecule antagonists: colormetric cell-based qHTS assay (AID 1347395); note: nearly all actives have a fitted effect of over 30% in size; note: potency is the fitted concentration of half-maximal effect
Sequence of Acetylcholinesterase (Homo sapiens) (P22303 whole entry, looked up): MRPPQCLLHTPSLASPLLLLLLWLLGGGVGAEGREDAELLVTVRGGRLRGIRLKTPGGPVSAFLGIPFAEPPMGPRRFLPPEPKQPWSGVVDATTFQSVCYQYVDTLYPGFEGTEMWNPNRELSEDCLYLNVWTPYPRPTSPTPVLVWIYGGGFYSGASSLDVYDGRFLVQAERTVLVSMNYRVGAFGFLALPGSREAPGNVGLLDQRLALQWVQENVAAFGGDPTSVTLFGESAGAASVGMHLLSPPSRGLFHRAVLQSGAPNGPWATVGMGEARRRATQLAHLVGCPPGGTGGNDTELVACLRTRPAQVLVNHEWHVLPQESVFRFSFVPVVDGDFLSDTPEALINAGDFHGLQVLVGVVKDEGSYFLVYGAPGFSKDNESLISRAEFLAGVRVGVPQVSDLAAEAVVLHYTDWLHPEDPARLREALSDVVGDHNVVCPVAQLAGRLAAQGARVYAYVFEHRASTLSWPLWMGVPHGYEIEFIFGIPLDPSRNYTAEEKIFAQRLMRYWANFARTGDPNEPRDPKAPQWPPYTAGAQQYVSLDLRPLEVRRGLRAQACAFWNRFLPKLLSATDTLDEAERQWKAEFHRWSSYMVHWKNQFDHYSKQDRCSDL
Summary of the method: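 AChE inhibition read colorimetrically via DTNB–thiocholine in SH-SY5Y cells. Compound 30 min, substrate 90 min, both 37 C.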

[2] = biological target: Acetylcholinesterase (Homo sapiens) (UniProt P22303); test: Acetylcholinesterase (AChE) small molecule antagonists: enzyme-based qHTS assay (AID 1347397); settings: Potency: AChE enzyme activity inhibition; outcome: AChE enzyme activity inhibition; note: nearly all actives have a fitted effect of over 55% in size; note: potency is the fitted concentration of half-maximal effect
Summary of the method: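 Recombinant human AChE, dispensed at 50 mU/mL, was preincubated with Tox21 10K compounds or DMSO vehicle for 30 min at room temperature. DTNB plus acetylthiocholine was then added, and thiocholine was measured colorimetrically after a further 10 min.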

[3] = biological target: Acetylcholinesterase (Homo sapiens) (UniProt P22303); test: Acetylcholinesterase (AChE) small molecule antagonists: enzyme-based qHTS assay with human liver microsomes (AID 1347399); settings: Potency: qHTS inhibition; outcome: qHTS inhibition; note: nearly all actives have a fitted effect of over 60% in size
Summary of the method: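 Recombinant human AChE (50 mU/mL in the enzyme mix) and human liver microsomes (0.25 mg/mL final) were preincubated with compound and NADPH (0.25 mg/mL final) for 30 min at 37 C. Acetylthiocholine/DTNB was then added; thiocholine was read colorimetrically after 10 min at room temperature.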

Row | SMILES | Potency [1] | Potency [2] | Potency [3] | activity, negative = inhibition [1] | activity change, negative = inhibition [2] | activity change, negative = inhibition [3]
1 | C(/C=C/C=C/Nc1ccccc1)=Nc1ccccc1 | 35.6 µM (active) | inactive | inactive | – | – | –
2 | CC(C(O)c1ccccc1)N(C)CCOC(c1ccccc1)c1ccccc1 (stereo unspecified) | inactive | inactive | inactive | – | – | –
3 | C=C(C)[C@@H]1CC[C@@H](C)C[C@@H]1O | inactive | inactive | inactive | – | – | –
4 | Oc1cc2ccccc2c2ccccc12 | inactive | inactive | inactive | – | – | –
5 | Oc1ccc(C2(c3ccc(O)cc3)CC3CC2C2CCCC32)cc1 (stereo unspecified) | inactive | 76.5 µM (active) | inactive | – | – | –
6 | CC1CN(c2cc3c(cc2F)c(=O)c(C(=O)O)cn3-c2ccc(F)cc2F)CCN1 (stereo unspecified) | – | – | – | 1.81% [at 10.5 µM] | 0.0761% [at 10.5 µM] | 5% [at 10.5 µM]
7 | COC(=O)c1cc(Cl)ccc1OC | inactive | inactive | inactive | – | – | –
8 | CC(C)NCC(O)c1ccc2ccccc2c1 (stereo unspecified) | inactive | inactive | inactive | – | – | –
9 | CN1CCN(CCC(=O)N2c3ccccc3Sc3ccc(C(F)(F)F)cc32)CC1 | inactive | inactive | inactive | – | – | –
10 | CCN(CC)CCOCCOC(=O)C1(c2ccccc2)CCCC1 | inactive | inactive | inactive | – | – | –
11 | CCCCCCCC/C=C/CCCCCCCC1=NCCN1CCO | inactive | inactive | inactive | – | – | –
12 | CN(C)C(=O)Nc1ccc(Oc2ccc(Cl)cc2)cc1 | inactive | inactive | inactive | – | – | –
13 | Nc1nc(N)c(-c2ccccc2)s1 | inactive | inactive | inactive | – | – | –
14 | CCCC(C)C(O)CC (stereo unspecified) | inactive | inactive | inactive | – | – | –
15 | c1ccc(C(O[C@H]2CCCN(CCc3ccc4c(c3)OCO4)C2)c2ccccc2)cc1 | inactive | inactive | inactive | – | – | –
16 | COC(=O)C(c1ccccc1Cl)N1CCc2sccc2C1 (stereo unspecified) | inactive | inactive | inactive | – | – | –
17 | CNC(=O)c1c(I)c(NC(C)=O)c(I)c(C(=O)O)c1I | inactive | inactive | inactive | – | – | –
18 | O=C(O)c1c(Cl)cccc1Cl | inactive | inactive | inactive | – | – | –
19 | CC1(COc2ccc(CC3SC(=O)NC3=O)cc2)CCCCC1 (stereo unspecified) | inactive | inactive | inactive | – | – | –
20 | COc1ccccc1N=Nc1c(S(=O)(=O)O)cc2cc(S(=O)(=O)O)cc(NC(C)=O)c2c1O | inactive | inactive | inactive | – | – | –
21 | Oc1ccc(C2CNCCc3c2cc(O)c(O)c3Cl)cc1 (stereo unspecified) | inactive | inactive | inactive | – | – | –
22 | CN(C)CCOCCO | inactive | inactive | inactive | – | – | –
23 | CCc1nccnc1C | inactive | inactive | inactive | – | – | –
24 | COc1cc2c(Nc3ccc(Br)cc3F)ncnc2cc1OCC1CCN(C)CC1 | inactive | inactive | inactive | – | – | –
25 | CC(C)=C1CC[C@@H](C)CC1=O | inactive | inactive | inactive | – | – | –
26 | CCN(CC)CCOc1ccc(C(O)(Cc2ccc(Cl)cc2)c2ccc(C)cc2)cc1 (stereo unspecified) | inactive | inactive | inactive | – | – | –
27 | O=C1CCc2cc(OCCCCc3nnnn3C3CCCCC3)ccc2N1 | 24.5 µM (active) | inactive | inactive | – | – | –

From PubChem BioAssay (Tox21)
